This is a sample that favours compounds with a hit; in the whole collection about 6.1% have one here.
ATXN2 expr inh = ATXN2 expression inhibition; HEK-293 ATXN2-luciferase reporter, luminescence, 24 h; Potency, µM (top dose mostly 57 µM), for the others: at the top dose activity change, negative = inhibition, most hits filed as inhibitors; 0.72% of 360,000 active; note: % is set by controls: 0 for no effect and ±100 for the full control effect; nearly all actives have a fitted effect of over 55% in size
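ATXN2-luciferase reporter cells (luciferase flanked by upstream and downstream ATXN2 gene portions) were treated 24 h at 37 °C with compounds at up to 57 uM. SteadyGlo luminescence gave expression; GF-AFC fluorescence gave viability.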
HepG2 tox = HepG2 cytotoxicity, counter-screen for TGF-b inhibitors | AID 588856 | 0.76% of 410,000 active | Potency, µM (titrated, usually from 46.1 µM), without a hit: at the top dose activity change, negative = cytotoxicity, usual class: cytotoxic | HepG2 CAGA-GFP viability, ATP luminescence, 18 h
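CellTiter-Glo luminescence gave cytotoxicity after 18 hours at 37 degrees C. The cells were HepG2 CAGA-GFP in 1% FBS DMEM, stimulated with 500 pg/mL TGF-beta after compound addition. %Activity was normalised to no-cell wells (complete cell-killing) and DMSO (no toxicity), and curves were fitted and classified.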
RORgamma inh = ROR gamma (mouse) transcription inhibition | Potency, µM (titrated, usually from 53.6 µM), without a hit: at the highest dose activity change, negative = inhibition, actives largely listed as inhibitors | P51450 | Drosophila S2 Gal4-RORgamma UAS-luciferase reporter, 20 h | 5.4% of 310,000 active; note: % is set by controls: 0 for no effect and ±100 for the full control effect; nearly all actives have a fitted effect of over 60% in size
Target sequence (P51450 whole entry, looked up, the tested form may be a part): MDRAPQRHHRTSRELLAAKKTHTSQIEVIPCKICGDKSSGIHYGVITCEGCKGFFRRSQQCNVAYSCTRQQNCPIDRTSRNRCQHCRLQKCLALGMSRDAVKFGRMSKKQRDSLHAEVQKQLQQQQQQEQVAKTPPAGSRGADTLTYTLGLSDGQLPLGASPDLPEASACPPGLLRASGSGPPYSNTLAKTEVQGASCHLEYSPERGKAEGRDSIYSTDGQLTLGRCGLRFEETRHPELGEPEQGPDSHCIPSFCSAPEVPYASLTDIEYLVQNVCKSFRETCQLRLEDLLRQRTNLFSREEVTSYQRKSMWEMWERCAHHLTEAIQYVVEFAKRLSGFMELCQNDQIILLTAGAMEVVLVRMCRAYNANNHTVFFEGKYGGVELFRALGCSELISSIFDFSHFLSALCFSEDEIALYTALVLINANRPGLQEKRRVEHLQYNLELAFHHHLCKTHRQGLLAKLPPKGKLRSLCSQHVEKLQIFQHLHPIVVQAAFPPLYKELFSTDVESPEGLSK
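ROR gamma transcriptional activity was tracked as Gal4-UAS luciferase output in stably transfected Drosophila Schneider cells, with compound added 1 hr before 700 uM copper sulfate induction and a 20 hr ambient-temperature incubation.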
S2 tox = reduces viability in counter-screen for ATXN expression inhibitors; S2 cells (HEK-293 line with an ATXN2-luciferase reporter) viability, CellTiter-Fluor protease fluorescence, 24 h; Potency, µM (series often up to 56.7 µM), usual class: cytotoxic; 0.49% of 400,000 active; note: nearly all actives have a fitted effect of over 40% in size
TGFb SMAD3 inh = blocks TGF-b signaling. HepG2 CAGA-GFP TGF-b/SMAD3 reporter, GFP fluorescence, 18 h; TGF-beta stimulated, 500 pg/mL final. 1.2% of 410,000 active. Potency, µM (top dose mostly 46.1 µM), without a hit: at the top dose activity, negative = inhibition, usual class: inhibitors; note: % is set by controls: 0 for no effect and ±100 for the full control effect; nearly all actives have a fitted effect of over 65% in size
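Cell-based qHTS in HEPG2 carrying a CAGA-GFP Smad reporter; compounds added before 500 pg/mL final TGF-beta, 18 h incubation at 37 degrees C, GFP fluorescence quantified per cell by imaging cytometry.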
Gal4-VP16 FLuc = Gal4-VP16 reporter inhibition counter-screen | Drosophila S2 Gal4-VP16 UAS-luciferase, luminescence, 20 h | Potency, µM (top dose mostly 53.6 µM), for inactives: at the top dose activity, negative = inhibition, usual class: inhibitors | 3.5% of 310,000 active | AID 2546;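 note: Gal4-VP16 expression switched on by copper sulfate through the metallothionein promoter; % is set by controls: 0 for no effect and ±100 for the full control effect; nearly all actives have a fitted effect of over 50% in size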
Numbers without * were called inactive; i = inactive; ? = inconclusive; . = not tested or not shown; [ ] = remark or other dose. Calls come from the whole dose curve; as a rule, active = well fitted curve in the direction sought with a large enough effect; inconclusive = small, poorly fitted or top-dose-only effect, or another doubt; inactive = no such curve, though single readings can be large; an effect the other way counts as inactive or inconclusive. Potency is the fitted concentration of half-maximal effect.

SMILES	ATXN2 expr inh	HepG2 tox	RORgamma inh	S2 tox	TGFb SMAD3 inh	Gal4-VP16 FLuc
NC(=S)NC1CC2CC1C1C=CCC21 (configuration not stated)	9.9%	4.3%	28.2µM*	i	14.9%	-1.7%
Cc1cc(C)cc(-n2c3ccc(NC(=O)Cc4cccc5ccccc45)cc3c(=O)n2C)c1	-27.0%	-10.8%	.	0.562µM*	?	.
O=C(CSc1nc(=O)[nH]c2c1CCC2)Nc1cc(C(F)(F)F)ccc1Cl	.	5.7%	.	.	13.8%	.
O=C(NC1CC1)c1sc2ccccc2c1Cl	36.3%	-7.6%	-4.5%	i	-21.0%	5.7%
Clc1ccccc1Cn1c(/C=C/c2ccco2)nc2ccccc21	-31.0%	-39.3%	11.2µM*	i	?	?
O=C(NNc1nc(-c2ccccc2)c2cc(Br)ccc2n1)c1ccc(S(=O)(=O)N2CCOCC2)cc1	-9.5%	-20.2%	7.94µM*	i	-23.2%	12.6µM*
C=CCn1c(Cc2ccccc2)n[nH]c1=S	-0.4%	16.1%	7.08µM*	i	-4.2%	?
O=C(O)CSc1ncnc2scc(-c3ccccc3)c12	-12.2%	-6.3%	6.5%	i	-24.1%	-7.6%
Cc1nc2cc(NC(=O)C3CC34CCN(Cc3ccc(O)c(Cl)c3)CC4)ccc2s1 (configuration not stated)	.	.	.	i	.	.
C(=C1C=c2ccccc2=C1)c1ccc(N=Nc2ccc(C=C3C=c4ccccc4=C3)cc2)cc1	.	-12.4%	.	.	-4.1%	.
Cc1ccc(NC(=O)c2ncn(CCCN3CCN(Cc4cccc5ccccc45)CC3)n2)cc1C	?	-84.8%	.	31.6µM*	?	.
C=CCN1C(=O)/C(=C/c2ccc(O)cc2)S/C1=N/c1nccs1	-9.4%	-45.3%	-8.4%	.	54.7%	-21.3%
CC(C)CN1C(=O)/C(=C/c2cccs2)NC1=S	4.3%	-1.9%	5.01µM*	i	-9.7%	7.08µM*
Cc1nnc(N/N=C\c2ccc(-c3cccc(C(=O)O)c3)o2)n1N	?	7.08µM*	?	i	10µM*	?
CC(=O)c1c(C)n(-c2ccc(C)cc2)c2ccc(OC(=O)COc3ccccc3)cc12	16.3%	-1.2%	.	i	0.9%	.
COc1cccc(N2CCN(c3ncnc4c3[nH]c3ccccc34)CC2C)c1 (configuration not stated)	.	.	?	.	.	14.1µM*
CNc1cc(C)nc(-n2nc(C)cc2C)n1	20.7%	12.8%	0.631µM*	?	21.6%	2.51µM*
O=C(Nc1nc2cc3c(cc2s1)OCO3)C1=COCCO1	?	8.91µM*	4.47µM*	i	-3.5%	3.98µM*
CN(c1cccc(Cl)c1)S(=O)(=O)c1cccc(C(=O)NC2=NCCS2)c1	-33.3%	-12.5%	7.2%	i	-7.9%	-5.2%
COCCCNC(=O)C[C@H]1C[C@H](C(=O)N2CCOCC2)[C@@]2(C)c3[nH]c4cc(-c5ccco5)ccc4c3CCN2C1=O	6.2%	0.6%	.	i	-21.0%	.
CC(=C/c1ccccc1)/C=N/n1c(-c2ccncc2)n[nH]c1=S	24.3%	0.4%	?	i	25.1%	-3.3%
O=C(CN1C=NS(=O)(=O)c2ccccc21)Nc1ccc(F)cc1	-6.2%	-1.8%	.	i	?	.
Brc1ccc(-c2nc(-c3ccccn3)no2)o1	?	-41.0%	?	i	0.8%	7.08µM*
CCn1c(C)nc2cc(S(=O)(=O)C(F)(F)F)ccc21	11.3%	-10.9%	?	i	2.8%	?
COc1ccccc1NC(=S)NC(=O)CCCOc1ccc(Cl)cc1Cl	-4.3%	-9.4%	10µM*	i	-20.1%	15.8µM*
SMILES	ATXN2 expr inh	HepG2 tox	RORgamma inh	S2 tox	TGFb SMAD3 inh	Gal4-VP16 FLuc
COc1ccc(OC)c(NC(=O)Cc2csc(NC(=O)Nc3ccccc3OC)n2)c1	?	-36.3%	.	i	-24.4%	.
O=C(Nc1nc2c(s1)CCc1ccccc1-2)c1cccs1	17.4%	-25.5%	10µM*	i	?	-27.0%
CNC(=O)NC(=S)NC(=O)c1ccc(OC)cc1	21.7%	-1.9%	11.2µM*	i	15.3%	-26.8%
C=CCc1c(C)nc(C)nc1N/N=C/c1ccccc1	4.2%	-42.1%	10µM*	i	-6.3%	1.58µM*
Cc1nc(Nc2ccccc2)c2nc(-c3ccccc3)n(CCN3CCOCC3)c2n1	.	.	-24.3%	.	.	-2.5%
CCOc1ccc(CNC(=O)CCCn2c(=O)c3cccn3c3ccccc32)cc1	.	-13.5%	.	.	0.0%	.
COc1ccc(-n2c(COc3ccc(C)cc3)n[nH]c2=S)cc1	.	-4.0%	5.62µM*	i	-4.1%	7.08µM*
O=C(CN1CCN(C(c2ccccc2)c2ccccc2)CC1)NC(=O)NCc1ccco1	-9.3%	-22.9%	-16.0%	i	0.0%	-7.4%
CCOc1ccc(Nc2cc(C)nc(-n3nc(C)cc3C)n2)cc1	-23.1%	-21.3%	0.159µM*	?	?	0.891µM*
CCOC(=O)c1ccc(N2C(=O)c3n[nH]c(-c4cccs4)c3C2c2cccc(O)c2)cc1 (configuration not stated)	?	-81.8%	.	28.2µM*	11.2µM*	.
CCC1CC=CC2C1C(=O)N(Cc1ccccc1)C2c1cccc([N+](=O)[O-])c1 (configuration not stated)	.	-78.5%	?	.	10µM*	?
COC(=O)CCC(=O)NNC(=O)c1ccc(Cl)cc1Cl	6.7%	2.3%	11.2µM*	i	-0.9%	-14.2%
Clc1ccc(/C=N/Nc2ncnc3ccccc23)cc1Cl	15.4%	-33.2%	1.41µM*	i	?	3.55µM*
Cc1cc(C(=O)CCl)c(C)n1CCc1ccc(F)cc1	?	-71.6%	?	.	?	-85.9%
Cc1ccc(NC(=O)C(Cc2ccccc2)NS(=O)(=O)c2ccc3c(c2)oc(=O)n3C)cc1F (configuration not stated)	-10.4%	-18.0%	.	i	1.9%	.
COc1ccc(C(C)=O)cc1CSc1nnc(-c2ccc(Cl)cc2)n1-c1ccccc1	-11.3%	-20.4%	?	i	-19.6%	15.8µM*
Cc1ccc(S(=O)(=O)c2[nH]c(-c3ccccc3)nc2SCC(N)=O)cc1	11.0%	-9.6%	.	i	10.6%	.
Cc1cc(CNC(=O)c2cccc([N+](=O)[O-])c2C)c2ccccc2n1	-36.7%	-2.8%	-25.7%	.	0.0%	10µM*
Cc1sc2ncnc(NCC(C)(C)N3CCOCC3)c2c1C	-12.2%	-28.5%	?	i	?	17.8µM*
O=C(COc1ccccc1C(=O)Nc1ccccc1)Nc1ccccc1-c1ccccc1	.	-5.6%	.	.	?	.
Cn1nc(-c2ccc(OCC(=O)Nc3cccc(C(F)(F)F)c3)cc2)c2ccccc2c1=O	-6.9%	0.6%	.	?	?	.
CCOC(=O)CCCC(=O)N1CCN(/[N+]([O-])=N/Oc2ccc([N+](=O)[O-])cc2[N+](=O)[O-])CC1	.	-105.1%	.	.	?	.
CCN(c1ncnc2c1cnn2-c1cccc(Cl)c1)C1CCCCC1	59.1%	-3.7%	.	i	2.3%	.

Assay outcomes (PubChem BioAssay)
